Our source for the morphology score and SARS-CoV-2 infection rate values is the supplement of paper PMC13380429.

Test [1] has as its system Vero E6 infected with SARS-CoV-2. The test is described as follows: morphology score (similarity to uninfected cells); higher = more like uninfected cells. The conditions noted are these: 24 h.
Test [2] has the same test system. The experiment in a line: SARS-CoV-2 infection rate relative to infected DMSO; higher = more infection, active = 60 or less. The conditions noted are these: 24 h.

On to `Nc1ncnc2c1ncn2CCOCP(=O)(O)O` [adefovir] (10 µM), for which the morphology score in test [1] is -0.0616. The SARS-CoV-2 infection rate in test [2] is 110% (inactive).

`C=CC(=O)O` [acrylate] (10 µM): in test [1], the morphology score was -0.0871. Moreover, the SARS-CoV-2 infection rate in test [2] is 109% (inactive).

`Cn1cnc(N)c2ncnc1-2` [3-methyladenine] (10 µM) showed a morphology score in test [1] of 0.258. In addition, in test [2], the SARS-CoV-2 infection rate is 93% (inactive).

In test [1], `Cc1cccc(OCC(O)CNC(C)(C)C)c1C` (stereo not drawn) [xibenolol] (10 µM) registered a morphology score of 0.0955. In test [2], the SARS-CoV-2 infection rate was 97.5% (inactive).

As for `COc1ccc(C2(O)CCC(N3CC[C@@H](NC(=O)CNC(=O)c4cccc(C(F)(F)F)c4)C3)CC2)cn1` (stereo partly drawn) (10 µM), in test [1], the morphology score is -0.0197. The SARS-CoV-2 infection rate in test [2] was 105% (inactive).

In turn, `O=C(O[C@@H]1Cc2c(O)cc(O)cc2O[C@@H]1c1ccc(O)c(O)c1)c1cc(O)c(O)c(O)c1` [epicatechin-gallate-(-)] (10 µM) registered a morphology score in test [1] of 0.106. In test [2], the SARS-CoV-2 infection rate was 100% (inactive).

With `Fc1ccc(C(OCCN2CCN(C/C=C/c3ccccc3)CC2)c2ccc(F)cc2)cc1` (10 µM), the morphology score in test [1] was found to be 0.456. Further, the SARS-CoV-2 infection rate in test [2] is 65.5% (inactive).

With `CCN(CCO)CCCC(C)Nc1ccnc2cc(Cl)ccc12` (stereo not drawn) [hydroxychloroquine] (10 µM), in test [1], the morphology score came out at 0.362. In test [2], the SARS-CoV-2 infection rate was 88% (inactive).

For `CCOc1cncc(/C=C/CCNC)c1` (10 µM), the morphology score in test [1] is -0.0406. Besides, the SARS-CoV-2 infection rate in test [2] is 108% (inactive).

For the molecule `O=c1[nH]cnc2c1ncn2[C@H]1CC[C@@H](CO)O1` [didanosine] (10 µM), the morphology score in test [1] came out at 0.186. The SARS-CoV-2 infection rate in test [2] was 112% (inactive).

As to `CC(=O)OC[C@H]1O[C@@H](n2ccc(=O)[nH]c2=O)[C@H](OC(C)=O)[C@@H]1OC(C)=O` [uridine-triacetate] (10 µM), the morphology score in test [1] was -0.0249. Besides, in test [2], the SARS-CoV-2 infection rate was 112% (inactive).

Take `CN1CCN(c2ccc(C(=O)Nc3n[nH]c4ccc(Cc5cc(F)cc(F)c5)cc34)c(NC3CCOCC3)c2)CC1` [entrectinib] (0.833333 µM): the morphology score in test [1] worked out at 0.134. The SARS-CoV-2 infection rate in test [2] is 96.5% (inactive).

As to `Cc1c(F)cc(C(=O)NC2CC2)cc1-c1c(F)cn2c(C(C)(C)C)nnc2c1F` (10 µM), the morphology score in test [1] was -0.202. Further, the SARS-CoV-2 infection rate in test [2] is 108% (inactive).

`O=C(Cc1ccccc1)Nc1nc2ccc(Cl)cc2c2nc(-c3ccco3)nn12` (10 µM) gave a morphology score in test [1] of -0.00361. The SARS-CoV-2 infection rate in test [2] was 110% (inactive).

`CCOc1c(N2CCOCC2)cnn(C)c1=O` [emorfazone] (10 µM): in test [1], the morphology score amounted to 0.185. The SARS-CoV-2 infection rate in test [2] was 100% (inactive).

Regarding `CC(C)Nc1cccnc1N1CCN(C(=O)c2cc3cc(NS(C)(=O)=O)ccc3[nH]2)CC1` [delavirdine] (10 µM), in test [1], the morphology score worked out at 0.0195. In addition, the SARS-CoV-2 infection rate in test [2] is 110% (inactive).

In turn, `Cc1n[nH]c2ccc(-c3cncc(OC[C@@H](N)Cc4ccccc4)c3)cc12` (10 µM) yielded a morphology score in test [1] of 0.111. In addition, the SARS-CoV-2 infection rate in test [2] is 92.5% (inactive).

For the molecule `CCCC(C)NC(=O)c1ccc(Cl)c(Cl)c1` (stereo not drawn) (10 µM), the morphology score in test [1] is -0.46. The SARS-CoV-2 infection rate in test [2] is 119% (inactive).

As for `O=c1c2ccccc2[se]n1-c1ccccc1` [Ebselen] (10 µM), the morphology score in test [1] is 0.34. In addition, the SARS-CoV-2 infection rate in test [2] was 84.5% (inactive).

As to `CO[C@@H]1[C@H](O)[C@@H](CO)O[C@H]1n1cnc2c(NC3CCCCC3)ncnc21` (10 µM), in test [1], the morphology score is -0.0183. Also, the SARS-CoV-2 infection rate in test [2] was 108% (inactive).

For `CCCSc1ccc2[nH]c(NC(=O)OC)nc2c1` [albendazole] (0.833333 µM), the morphology score in test [1] was 0.0557. The SARS-CoV-2 infection rate in test [2] was 98% (inactive).

`O=C(Oc1ccc([N+](=O)[O-])cc1)N1CCC(C(O)(c2ccc3c(c2)OCO3)c2ccc3c(c2)OCO3)CC1` (10 µM) registered a morphology score in test [1] of 0.0091. Also, in test [2], the SARS-CoV-2 infection rate was 103% (inactive).

Consider `O=C(O)c1cc(O)c2ccc(Cl)cc2n1` [7-chlorokynurenic-acid] (10 µM), for which the morphology score in test [1] stood at 0.0315. The SARS-CoV-2 infection rate in test [2] is 110% (inactive).

On to `Cc1ccc(S(=O)(=O)NC2c3ccccc3Oc3ccccc32)cc1` (10 µM), for which, in test [1], the morphology score came out at 0.173. Moreover, the SARS-CoV-2 infection rate in test [2] is 95.5% (inactive).

`CNC(=O)Nc1ccc(-c2nc(N3CC4CCC(C3)O4)c3cnn(C4CCC5(CC4)OCCO5)c3n2)cc1` (0.833333 µM) yielded a morphology score in test [1] of -0.104. The SARS-CoV-2 infection rate in test [2] was 100% (inactive).

On to `CN1c2ccccc2C(NCCCCCCC(=O)O)c2ccc(Cl)cc2S1(=O)=O` (stereo not drawn) [tianeptine] (10 µM), for which the morphology score in test [1] was found to be 0.237. The SARS-CoV-2 infection rate in test [2] was 104% (inactive).

The molecule `O=[N+]([O-])c1ccc(O)c([N+](=O)[O-])c1` [2,4-dinitrophenol] (10 µM) had a morphology score in test [1] of 0.0596. For the same molecule, in test [2], the SARS-CoV-2 infection rate is 97.5% (inactive).

In test [1], `Oc1c(Br)cc(Br)c2cccnc12` [broxyquinoline] (10 µM) displayed a morphology score of 0.015. Moreover, the SARS-CoV-2 infection rate in test [2] was 104% (inactive).

Take `CN1CCN(CC/C=C2/c3ccccc3Sc3ccc(S(=O)(=O)N(C)C)cc32)CC1` [thiothixene] (10 µM): the morphology score in test [1] was found to be 0.381. In addition, in test [2], the SARS-CoV-2 infection rate is 80.5% (inactive).
